Shown are actives, neighbours in structure and some others; about 19% of the full set was active somewhere.
DT40 TDP1 no CPT: qHTS for Inhibitors of human tyrosyl-DNA phosphodiesterase 1 (TDP1): qHTS in cells in absence of CPT. DT40 Tdp1-/- hTDP1 cells, no CPT, ATP luminescence, 48 h. Potency, µM (series often up to 46.2 µM), inactives show top-dose activity change, negative = growth inhibition, hits mostly inhibitors. hit rate 15% among 420,000. AID 686978, 2013; also: nearly all actives have a fitted effect of over 55% in size
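DT40 Tdp1-/-;hTDP1 cells, no CPT (DMSO vehicle only), 400 cells/well; compounds pin-transferred; ≥48 hr, 37 °C; CellTiter-Glo 30 min RT dark, luminescence read.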
TDP1 inh: inhibitors of human tyrosyl-DNA phosphodiesterase TDP1; Q9NUW8; recombinant TDP1, AlphaScreen DNA substrate cleavage; Potency, µM (highest dose often 130 µM), for inactives: at the highest dose activity change, negative = inhibition, actives largely listed as inhibitors; hit rate 0.28% among 350,000; AID 485290; also: nearly all actives have a fitted effect of over 40% in size
Target sequence (Q9NUW8 whole entry, looked up): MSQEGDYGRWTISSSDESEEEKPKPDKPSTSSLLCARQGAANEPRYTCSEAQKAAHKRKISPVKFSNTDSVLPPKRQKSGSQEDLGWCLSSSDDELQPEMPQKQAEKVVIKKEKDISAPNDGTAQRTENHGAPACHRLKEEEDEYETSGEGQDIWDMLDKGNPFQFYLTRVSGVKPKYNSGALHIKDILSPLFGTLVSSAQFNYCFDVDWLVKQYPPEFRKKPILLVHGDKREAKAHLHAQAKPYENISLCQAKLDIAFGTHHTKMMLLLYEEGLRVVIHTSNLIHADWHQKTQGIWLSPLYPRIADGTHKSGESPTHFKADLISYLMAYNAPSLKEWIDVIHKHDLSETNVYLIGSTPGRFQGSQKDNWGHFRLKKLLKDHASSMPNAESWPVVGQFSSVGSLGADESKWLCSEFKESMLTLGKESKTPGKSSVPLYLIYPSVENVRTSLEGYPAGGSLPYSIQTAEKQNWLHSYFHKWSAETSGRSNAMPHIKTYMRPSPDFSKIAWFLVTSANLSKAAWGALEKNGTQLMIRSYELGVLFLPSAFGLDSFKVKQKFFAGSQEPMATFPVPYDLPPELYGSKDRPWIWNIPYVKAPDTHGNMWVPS
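Signal: AlphaScreen proximity between streptavidin donor and anti-FITC acceptor beads on intact substrate. Reaction: Tdp1 1 nM, substrate 15 nM final, 5 min RT after 15 min compound preincubation.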
RORg inh: blocks mouse ROR gamma transcriptional activity. Potency, µM (titrated, usually from 53.6 µM), inactives show at the highest dose activity change, negative = inhibition, hits mostly inhibitors. P51450. Drosophila S2 Gal4-RORgamma UAS-luciferase reporter, 20 h. hit rate 5.4% among 310,000. AID 2551; also: nearly all actives have a fitted effect of over 60% in size
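Read-out: Photinus luciferase luminescence; inhibitors lower reporter signal. Insect Schneider cells with Gal4-ROR gamma fusion under metallothionein promoter, UAS reporter; 700 uM final copper sulfate induction, 20 hr, ambient temperature.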
DT40 TDP1 CPT: growth inhibition of DT40 Tdp1-/-;hTDP1 cells with camptothecin (screen for TDP1 inhibitors); chicken DT40 Tdp1-/-;hTDP1 cells + 20 nM CPT, ATP luminescence, 48 h; Potency, µM (titrated, usually from 46.2 µM), for inactives: at the highest dose activity change, negative = growth inhibition, most hits filed as inhibitors; hit rate 12% among 420,000; AID 686979; also: nearly all actives have a fitted effect of over 55% in size
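Cell growth measured by CellTiter-Glo luminescence after a minimum 48 h, 37 C compound exposure with 20 nM CPT in Tdp1-knockout DT40 cells stably expressing hTDP1, seeded 400/well; qHTS titration format.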
VP16 counter: Gal4-VP16 reporter inhibition counter-screen. hit rate 3.5% among 310,000. AID 2546. Potency, µM (doses to about 53.6 µM), without a hit: at the highest dose activity, negative = inhibition, most hits filed as inhibitors. Drosophila S2 Gal4-VP16 UAS-luciferase, luminescence, 20 h;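 also: Gal4-VP16 expression switched on by copper sulfate through the metallothionein promoter; nearly all actives have a fitted effect of over 50% in size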
The depositor's hits bear a star; ? = inconclusive; / = no result given; ! = a repeat was not active; [ ] = remark or other dose. Calls follow the shape of the dose curve; as a rule, active = well fitted curve in the direction sought with a large enough effect; inconclusive = small, poorly fitted or top-dose-only effect, or another doubt; inactive = no such curve, though single readings can be large; an effect the other way counts as inactive or inconclusive. % is scaled to controls: 0 for no effect and ±100 for the full control effect; potency is read from the fitted curve at half-maximal effect.

SMILES | DT40 TDP1 no CPT | TDP1 inh | RORg inh | DT40 TDP1 CPT | VP16 counter
CCOc1ccc(NC(=O)C2CCN(S(=O)(=O)c3ccc4c(c3)CC(C)N4C(C)=O)CC2)cc1 (configuration not stated) | ? | 0% | 25% | ? | ?
Cc1ccc(C(=O)CC2(O)C(=O)N(C)c3ccc(Br)cc32)c(C)c1 (configuration not stated) | -26% | 9% | 16% | ? | -13%
CCOc1ccc2oc(C(=O)O)c(C)c2c1 | -5% | 5% | 8% | 10% | -16%
CN1CCN(c2ncc3nc(-c4cc(F)cc(F)c4)c(=O)n(C)c3n2)CC1 | 1% | / | -26% | 7% | -3%
O=P(OCC1CC1)(c1ccccc1)c1ccccc1 | 14% | 0% | 2% | -1% | 7%
CCc1cccc(N2C(=O)CS(=O)(=O)C23C(=O)N(Cc2ccccc2)c2ccc(C)cc23)c1 (configuration not stated) | 18µM* | -1% | / | ? | /
CC(C)(C)c1nnc(NC(=O)c2cccnc2Cl)s1 | 4% | / | -3% | 1% | -16%
Cc1ccc(S(=O)(=O)N2CCN(c3ncnc4sccc34)CC2)cc1C | 5.8µM* | 7% | / | 5.8µM* | /
CC1CC(C)CN(C2CCCCC2NS(=O)(=O)c2ccc(Cl)cc2)C1 (configuration not stated) | 23µM* | / | 3% | ? | -2%
CCOC(=O)c1sc(NC(=O)c2cccs2)cc1C | ? | 2% | ? | ? | 1%
O=C(CN(Cc1ccco1)Cc1cccs1)N1CCN(S(=O)(=O)c2cccc(F)c2)CC1 | 18µM* | 2% | / | 23µM* | /
O=C(Nc1ccccc1N1CCN(c2ccc(F)cc2)CC1)c1ccccc1 | 18µM* | -7% | 12% | 23µM* | -7%
Cc1nc2ccccc2c(=O)n1/N=C/c1c(O)ccc2oc3c(c12)CCCC3 | 18µM* | 6% | ? | 21µM* | ?
Cc1nc(NCc2ccco2)c2oc3ccccc3c2n1 | 10µM* | -5% | 23% | ? | -15%[0.365 µM]
Cc1occc1C(=O)O/N=C(\N)c1ccc(Cl)cc1 | -22% | 3% | 16% | -3% | -11%
COc1cccc(-c2cnc3c(NC(C)=O)cc(-c4ccc(C(=O)N5CCOCC5)cc4)cn23)c1 | 18µM* | / | / | 21µM* | /
NC(=O)c1ccsc1NC(=O)COC(=O)COc1ccccc1[N+](=O)[O-] | 4% | -4% | / | 1% | /
COc1ccc(CN(Cc2ccccn2)S(=O)(=O)c2ccc(-n3cnnn3)c(OC)c2)cc1 | -20% | 1% | -14% | -20% | -5%
Cc1cccc(N2CCN(C(=O)c3cn(C)c4ccc(S(=O)(=O)N(C)C)cc4c3=O)CC2C)c1 (configuration not stated) | ? | -2% | / | 28% | /
O=C(c1ccc(S(=O)(=O)Cc2ccccc2Cl)c([N+](=O)[O-])c1)N1CCOCC1 | 21µM* | 7% | -29% | 21µM* | -1%
O=C(Nc1ccccc1Cl)c1cc(C2CCCN(C(=O)c3ccccc3)C2)on1 (configuration not stated) | ? | / | / | 18µM* | /
OCCCc1cn(CC2CCCCC2)nn1 | -1% | / | 7% | -15% | -5%
O=C(NNC(=S)NC(=O)c1ccc(F)cc1)c1cccnc1 | 18µM* | 0% | ? | ? | ?
CCOc1ccc(CN(C(=O)c2nc(SC)ncc2Cl)C2CCS(=O)(=O)C2)cc1 (configuration not stated) | 16µM* | 0% | / | -25% | /
O=C(O)CCCCCN=C1CCc2ccccc2N1 | -11% | 3% | 4% | 0% | 3%
SMILES | DT40 TDP1 no CPT | TDP1 inh | RORg inh | DT40 TDP1 CPT | VP16 counter
COc1ccc(NC(=O)CN2C(=O)COc3ccc(S(=O)(=O)N4CCOCC4)cc32)cc1Cl | 18µM*! | 2% | 36% | ? | -5%
COc1cccc(-c2nc(-c3ccncc3)no2)c1 | ? | / | -25% | -2% | -8%
O=C(CCC1CCCN(C(=O)c2cccnc2)C1)NCc1ccccc1F (configuration not stated) | -11% | 8% | 4% | 3% | 14%
CN1CCCN(C(c2ccccc2)c2ccc(Cl)cc2)CC1 (configuration not stated) | 6µM* | 10% | 10µM*! | ? | -10%
COc1ccc(C2CC(c3ccccc3)=NN2S(=O)(=O)c2ccc(C)cc2)c(OC)c1 (configuration not stated) | 7.3µM* | 3% | -14% | 8.2µM* | -9%
COc1cc(=O)n2c(c1C(=O)N(C)Cc1nonc1C)CCN(C(=O)c1ccc(C)c(C)c1)CC2 | 0% | / | / | 0%[9.04 µM] | /
COc1ccc(COc2cccc(C=O)c2)cc1 | 4.6µM* | / | / | 3.7µM* | /
CCn1c(=O)c2cc(C(=O)N3CCN(c4cccc(OC)c4)CC3)sc2c2ccccc21 | 13µM* | 10% | / | 18µM* | /
Cc1cc[n+](-c2[nH]c(=O)sc2/C=N/N=C(\[O-])c2ccccc2)cc1C | -1% | 40µM* | -2% | 17% | 21%
CCN(CCn1cccn1)C(=O)C1CCC(=O)N(CC2CCCCC2)C1 (configuration not stated) | 17% | 4% | -7% | 5% | -2%
O=C1/C(=C\c2cc(Cl)c(O)c(Cl)c2)SC(=S)N1Cc1ccccc1 | 2.3µM* | / | ? | 6.5µM* | ?
CCOc1ccc(C(=O)Nc2ccc3oc(-c4ccncc4)nc3c2)cc1 | -29% | / | / | -21% | /
Cc1ccc(C(=O)N(C)Cc2ccccc2)cc1S(=O)(=O)N1CCOCC1 | -3% | 4% | -2% | 19% | 9%
O=[N+]([O-])c1ccc(/C=C2\CCC(C3=CCCC3)=C2N2CCOCC2)cc1 | 16µM* | -5% | ? | ? | 4µM*
CCc1cccc(C)c1Nc1c(-c2cccc(O)c2)nc2nc(C)cc(C)n12 | ? | 0%[12.3 µM] | / | ? | /
O=C(Cc1ccc(F)cc1)Nc1ccc2[nH]ncc2c1 | ? | / | 38%[1.91 µM] | 3% | 7%
COc1ccc(NC(=O)N(CCO)Cc2cc3c(C)cc(C)cc3[nH]c2=O)cc1 | -29% | 2% | 2%[10 µM] | -4% | -5%
Cc1ccc2c(c1)Oc1ccc(NC(=O)CCl)cc1C(=O)N2 | 2.3µM* | 2% | 10µM* | 2.6µM* | 18µM*
COc1ccc(C(=O)N2CC3(C)CC2CC(C)(C)C3)cc1 (configuration not stated) | ? | 3% | -17% | ? | -7%
Oc1[nH]c2ccccc2c1N=Nc1nncc2ccccc12 | ? | 3% | -32% | ? | -15%
Cc1cc(C)nc(SC2CC(=O)N(c3ccc(Br)cc3)C2=O)n1 (configuration not stated) | ? | / | 25% | ? | 7%
CCOc1ccc(OCc2ccc(C(=O)NCc3ccncc3)o2)cc1 | -30% | 7% | 43% | 16µM* | 17%
